# Reference: article PMC5540273 (PLoS ONE, 2017)
# How the values were obtained:
# Conditions in all cases: concentration: 1 μM, replicates: in singlicate; n = 1
# MTOR = tested on: MTOR
# MUSK = tested on: MUSK
# MYLK2 = tested on: MYLK2
# MYLK4 = tested on: MYLK4
# MYLK = tested on: MYLK
# MYO3A = tested on: MYO3A
# MYO3B = tested on: MYO3B
# NDR1 = tested on: T1, NDR1
# T1 construct: gene STK38
# NDR2 = tested on: NDR2
# NEK10 = tested on: NEK10
# 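Also: KINOMEscan kinase panel screen.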
SMILES,%Inh (MTOR) [%],%Inh (MUSK) [%],%Inh (MYLK2) [%],%Inh (MYLK4) [%],%Inh (MYLK) [%],%Inh (MYO3A) [%],%Inh (MYO3B) [%],%Inh (NDR1) [%],%Inh (NDR2) [%],%Inh (NEK10) [%]
COc1cc(Nc2nccc(N3CCC(NC(=O)Nc4ccc5c(c4)OCO5)C3)n2)cc(OC)c1OC (stereo not drawn) [GSK1379766],26,19,10,1,21,18,0,0,9,34
N#Cc1cnc2cc(-c3cnc(CNCCN4CCOCC4)s3)ccc2c1Nc1ccc(Oc2ccccc2)cc1 [GW664114],12,3,0,13,6,55,48,14,0,4
O=C(Nc1n[nH]c2nc(-c3ccccc3)ccc12)C1CC1 [SB-708999],0,13,86,11,30,25,0,0,13,0
CCNC(=O)/C=C/c1n[nH]c2cc(Sc3ccccc3C(=O)NC)ccc12,14,32,3,20,11,8,0,25,18,24
CN(c1ccc(F)c(NC(=O)c2cccc(OC(C)(C)C#N)c2Cl)c1)c1ccc2nc(NC(=O)C3CC3)sc2n1,0,0,0,0,30,0,0,0,29,0
COc1cccc2c(-c3ccncc3)c(-c3ccc(F)cc3)nn12 [GW468513],20,21,0,0,12,4,0,8,0,0
COC(=O)Nc1nc2ccc(Oc3ccc(CC(=O)Nc4cc(C(F)(F)F)ccc4F)cc3)cc2[nH]1 [GW680903],26,95.5,0,0,10,12,0,0,0,21
CN(C)c1ncnc2nc[nH]c12 [SKF-31736],54,14,0,30,0,0,0,35,24,21
CN(C)CCNS(=O)(=O)c1ccc(-c2ccnc3[nH]ccc23)cc1 [GSK977620],17,23,35,99.5,28,0,0,29,15,17
COC(=O)Nc1nc2cc(Oc3ccc(NC(=O)Nc4cccc(SC)c4)cc3)ccc2[nH]1.Cl [GW697999],28,98.9,2,0,11,25,0,11,0,7
NCCC(NC(=O)c1cc(Br)c(-c2ccnc3[nH]ccc23)s1)c1ccccc1.O=C(O)C(F)(F)F.O=C(O)C(F)(F)F (stereo not drawn) [GSK1307810],12,11,8,99.9,34,0,0,96.7,96.7,9
CN1CCN(Cc2ccc(NC(=O)Nc3ccc(N(C)c4ccnc(Nc5ccc(CS(C)(=O)=O)cc5)n4)cc3)cc2)CC1.Cl [GW827654],0,98.8,61,18,45,99.1,0,0,0,28
CC(C)(C)c1ccc(C(=O)Nc2cn3cc(-n4ccnc4)ccc3n2)cc1,10,1,18,2,0,0,0,8,7,0
Cc1cccc(Nc2nc(NCCN)ncc2C(N)=O)c1 [GSK1292139],12,6,5,94.3,8,5,0,21,25,47
Fc1cc(Cl)ccc1Nc1ccnc2cc(-c3ccc(CN4CCOCC4)o3)ccc12 [GW560109],1,0,8,1,47,0,1,0,0,0
O=C(O)C(F)(F)F.O=c1[nH]ccc2nc(N[C@@H]3CCNC3)nc(Nc3ccc4c(c3)S(=O)(=O)CC4)c12 [GSK2181306],1,0,78,60,98.1,74,4,89,89,95.3
Nc1ncnc2scc(-c3ccc(NC(=O)Cc4cc(F)ccc4F)cc3)c12.O=C(O)C(F)(F)F [SB-731254-M],0,2,38,72,8,29,0,12,25,0

SMILES,%Inh (MTOR) [%],%Inh (MUSK) [%],%Inh (MYLK2) [%],%Inh (MYLK4) [%],%Inh (MYLK) [%],%Inh (MYO3A) [%],%Inh (MYO3B) [%],%Inh (NDR1) [%],%Inh (NDR2) [%],%Inh (NEK10) [%]
CN(c1ccc2c(c1)nc(NCc1ccccc1)n2C)c1ccnc(Nc2ccc(CS(C)(=O)=O)cc2)n1.Cl [GW811603],10,36,26,0,8,5,19,8,0,17
CNc1nccc(-c2ccc3c(N)n[nH]c3c2)n1 [GSK2206003],11,3,60,97.1,68,53,0,24,9,29
Cl.O=C(Nc1ccc(Oc2ccc3[nH]c(NC(=O)c4ccco4)nc3c2)cc1)Nc1cc(C(F)(F)F)ccc1F [GW683134],5,98.6,75,3,0,0,9,0,0,0
CN(c1ccc(NC(=O)Nc2cccc(Cl)c2)cc1)c1ccnc(N)n1.Cl [GW830707],13,72,0,6,0,3,36,10,25,1
Nc1ncc(-c2cn[nH]c2)c2scc(-c3ccc4c(c3)CCN4C(=O)Cc3ccccc3)c12 [GSK2593067],4,64,69,17,4,6,0,0,0,22
Cl.Cl.NCC(NC(=O)c1cc(-c2cccnc2)c(-c2ccnc3[nH]ccc23)s1)c1ccccc1 (stereo not drawn) [GSK1323434],10,18,15,98.2,23,39,0,67,13,79
O=C1NC(=O)C(c2ccccc2Cl)=C1Nc1cccc(Cl)c1 [SB-342409],4,8,11,3,9,0,3,1,0,51
CCn1cnc2c(NCc3ccccc3)ncnc21 [SKF-96418],37,0,0,6,0,0,0,30,14,14
Cc1ccc(O)cc1Nc1ccnc2ccc(C(C)(C)C)cc12 [GW856805],0,27,5,13,25,13,6,18,23,27
CC(C)NCC(Cc1ccccc1)NC(=O)c1cc(Br)c(-c2ccnc3[nH]ccc23)s1.Cl.Cl (stereo not drawn) [GSK1383281],6,0,1,79,56,19,0,90.3,65,2
Cc1cccc(Nc2nc(N[C@H]3CCCC[C@H]3N)ncc2C(N)=O)c1.Cl [GSK986310],0,27,7,93.8,29,8,0,27,0,71
COc1cccc(CC(=O)N2CCc3cc(-c4cn(C)c5ncnc(N)c45)ccc32)c1 [GSK2608899],8,27,64,7,20,38,18,22,0,7
Cc1ccc(Nc2ccnc(Nc3ccc(C)c(F)c3)n2)cc1O.Cl [GW582868],15,12,0,29,9,2,0,0,0,0
COC(=O)Nc1nc2ccc(Oc3ccc(NC(=O)Nc4cc(C(F)(F)F)ccc4F)cc3)cc2[nH]1.Cl [GW654607],34,99.6,33,0,10,0,0,29,0,21
COc1cc(Nc2ccnc3cc(-c4ccncc4)ccc23)cc(OC)c1OC.Cl [GW494610],20,10,13,0,84,19,6,17,0,0
COc1cccc(-c2nc(-c3ccccc3)[nH]c2-c2ccncc2)c1 [SB-610250],13,0,8,0,0,18,0,9,0,20
